A short description of assay [1]: STM_H9_OrnithineISnorm_perc: Stemina devTOX quickPredict H9 human embryonic stem cell (hESC)-based Assay for Ornithine (ORN) Metabolite Biomarker, Normalized (AID 2283712; active = hit-call score of the fitted dose curve at least 0.9, where 1 is the maximum; inactive = score below 0.9;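 also: ornithine released into spent medium during last day measured by mass spectrometry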). The method in brief:
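Undifferentiated H9 hESCs exposed 72 h with daily media and compound renewal; final 24-h conditioned medium analysed by UPLC-HRMS. Ornithine peak area normalised to spiked C13 standard and to median 0.1% DMSO control; viability by CellTiter-Fluor.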

Assay [2] in a line: CEETOX_H295R_MTT_cell_viability: Viability Assessment in the CeeTox HT-H295R MTT Assay (AID 2283718; active = hit-call score of the fitted dose curve at least 0.9, where 1 is the maximum; inactive = score below 0.9;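 as to AC50: curve fitted both ways so AC50 may mark viability loss or gain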). Summed up:
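MTT reduction (0.5 mg/ml, 4 h at 37 C; absorbance at 570 and 650 nm) gave viability as background-corrected percent change versus controls. H295R cells had 48 h forskolin (10 uM) prestimulation, then 48 h chemical exposure at 0.1% DMSO.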

The nature of assay [3]: Tanguay_ZF_120hpf_ActivityScore_legacy: (Legacy) Oregon State University Tanguay Lab 120 Hour Post-fertilization zebrafish Assay Score for Activity (AID 2283742).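 As to AC50: dechorionated Tropical 5D wild-type zebrafish embryos held singly per well; static exposure from 6 hpf until 120 hpf at 28 °C.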 Summed up: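 Embryos are staged, enzymatically dechorionated at 4 hpf, placed individually at 6 hpf, then held in test chemical (0.64% DMSO) at 28C until 120 hpf. Mortality and malformations are scored by brightfield, with non-mortality endpoints skipped for dead embryos.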

The nature of assay [4]: ArunA_CellTiter_hNC: Viability Assessment in the ArunA Biomedical's Oris Neural Crest (hNC) Cell Migration Assay (AID 2283752). The protocol:
ArunA_CellTiter_hNC is a cell-based, single-readout assay that uses human H9-derived embryonic neural crest stem cells (hNC). Measurements were taken 72 hours after chemical dosing in a 96-well plate.ArunA_CellTiter_hNC is an assay component measured from the ArunA_CellTiter_hNC assay. It is designed to make measurements of viability, a form of viability reporter, as detected with fluorescence intensity signals by HCS Fluorescent Imaging technology. Data from the assay component ArunA_CellTiter_hNC was analyzed at the endpoint, ArunA_CellTiter_hNC, in the positive analysis fitting direction relative to DMSO as the negative control and baseline of activity. Using a type of viability reporter, loss-of-signal activity can be used to understand viability. To generalize the intended target to other relatable targets, this assay endpoint is annotated to the cell cycle intended target family, where the subfamily is cytotoxicity.
To assess the hNP and hNC migration and cell titer endpoints, 60,000 cells per well were plated onto Matrigel in basal growth medium with LIF and bFGF in a 96-well plate format. Plates were incubated for 16 h at 37C followed by a 72 h exposure to chemical in the test medium. For the migration endpoints, cells were seeded and incubated in presence of 'seeding stoppers' to prevent cell migration and growth into the detection zone. At the beginning of chemical exposure, stoppers were removed, and growth medium was replaced with test medium. In the case of the stopper control wells, stoppers remained in place following replacement of growth medium with test medium. […] Cell viability in the detection zone was quantitated using a Flexstation3 microplate reader (ex494 nm/em 517 nm). Corresponding cell titer endpoints were assessed for the hNP and hNC cells using the Promega CellTiter Aqueous One Solution Cell Proliferation Assay (Cat no. G3581; CellTiter 96). Finally, to gain insight into the mechanisms by which cells migrate into the detection zone, Ki-67 expression was quantified for 10 additional chemicals in the hNP and hNC systems. […]

Assay [5] can be described thus: ArunA_CellTiter_hNP: Viability Assessment in the ArunA Biomedical's Oris Neural Crest (hNC) Cell Migration Assay (AID 2283753). As for the experimental part:
ArunA_CellTiter_hNP is a cell-based, single-readout assay that uses human H9-derived neuroprogenitor stem cells (hNP1).Measurements were taken 72 hours after chemical dosing in a 96-well plate.ArunA_CellTiter_hNP is an assay component measured from the ArunA_CellTiter_hNP assay. It is designed to make measurements of viability, a form of viability reporter, as detected with fluorescence intensity signals by HCS Fluorescent Imaging technology. Data from the assay component ArunA_CellTiter_hNP was analyzed at the endpoint, ArunA_CellTiter_hNP, in the positive analysis fitting direction relative to DMSO as the negative control and baseline of activity. […]
To assess the hNP and hNC migration and cell titer endpoints, 60,000 cells per well were plated onto Matrigel in basal growth medium with LIF and bFGF in a 96-well plate format. […] Cell viability in the detection zone was quantitated using a Flexstation3 microplate reader (ex494 nm/em 517 nm). Corresponding cell titer endpoints were assessed for the hNP and hNC cells using the Promega CellTiter Aqueous One Solution Cell Proliferation Assay (Cat no. G3581; CellTiter 96). Finally, to gain insight into the mechanisms by which cells migrate into the detection zone, Ki-67 expression was quantified for 10 additional chemicals in the hNP and hNC systems. […]

Assay [6] can be described thus: ArunA_NOG_NucleusCount: ArunA Biomedical's Neurite Outgrowth (NOG) Assay for Nucleus Count (AID 2283756). Summed up:
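Human H9-derived differentiated neurons were exposed for 48 h right after seeding. Hoechst-stained nuclei gated by size and intensity were counted by automated high-content imaging as viable neurons. Loss of signal vs DMSO.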

Assay [7] in a line: ArunA_NOG_NeuriteLength: ArunA Biomedical's Neurite Outgrowth (NOG) Assay for Neurite Length (AID 2283757). The method in brief: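 Differentiated human H9-derived neurons were exposed for 48 h from seeding, then stained with Hoechst and βIII-tubulin. Automated high-content imaging gave total neurite length per valid neuron, counting processes >10 um. Loss of signal was scored versus DMSO.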

Assay [8] in a line: ArunA_Migration_hNC: ArunA Biomedical's Oris Neural Crest (hNC) Cell Migration Assay (AID 2283755). Summed up: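 Human H9-derived neural crest stem cells, 60,000/well on Matrigel, 16 h at 37C, then 72 h chemical exposure after seeding-stopper removal. Migration into detection zone read as calcein-AM fluorescence (ex494/em517), relative to DMSO.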
Assay [9] deals with Thyroperoxidase (TPO), gene 445522. In words: CCTE_Simmons_GUA_TPO: CCTE's Guaiacol Assay for Thyroperoxidase (TPO) Inhibition, Simmons Lab (AID 2283750). Summed up: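 Porcine thyroid microsomes (25 ug) in 200mM potassium phosphate, preincubated 30 s at 37C with compound (8 concentrations, 5 nM–87.5 uM) and 35mM guaiacol; 1mM H2O2 starts reaction. Absorbance change at 450nm over first 80 s; loss of signal versus DMSO, three replicates.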

A short description of assay [10]: ArunA_Migration_hNP: ArunA Biomedical's Oris Neuroprogenitor (hNP) Cell Migration Assay (AID 2283754). Summed up:
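Human H9-derived hNP1 neuroprogenitors on Matrigel with LIF/bFGF, plated around seeding stoppers for 16 h at 37C; stoppers removed at start of 72 h chemical exposure. Calcein-AM staining, fluorescence 494/517 nm in detection zone; loss-of-signal vs DMSO; cytochalasin D control.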

Inconclusive results are not listed. Active and inactive are the calls of the source. The calls were made as follows, unless noted: active = hit-call score of the fitted dose curve at least 0.9, where 1 is the maximum; inconclusive = response in the unintended direction; inactive = score below 0.9.

The AC50 is the midpoint of the concentration-response curve, whichever way the signal moves. Regarding `C[C@]12C=CC(=O)C=C1CC[C@H]1[C@@H]3C[C@@H](O)[C@](O)(C(=O)CO)[C@@]3(C)C[C@H](O)[C@@]12F`, the outcome in assay [1] and in assay [2] was inactive. The concentration at half-maximal activity (AC50) in [3] was 0.00064 µM (active).

`Cc1nc(-c2ccccn2)ncc1C(=O)Nn1cc(C)c2cc(F)ccc21`: the outcome in assay [1] and in assay [3] was inactive. Further, in assay [2], the AC50 was 75.8 µM (active).

For `O=S1(=O)CCCO1`, the result in assay [1] and in assay [3] was inactive.

With `COc1cc2c(c(OC)c1OC)-c1ccc(OC)c(=O)cc1[C@@H](NC(C)=O)CC2`, the half-maximal activity concentration (AC50) is 0.0159 µM (active) in assay [1], 0.118 µM (active) in assay [2] and 36.4 µM (active) in assay [3].

Take `O=c1[nH]cnc2c1ncn2[C@H]1CC[C@@H](CO)O1`: the outcome in assay [1] and in assay [3] was inactive.

In the case of `CCn1nc(C)c2c1C(=O)NCC(c1ccc(O)cc1)=N2`, the call in assay [2] and in [3] was inactive.

As for `OC(Cn1cncn1)(Cn1cncn1)c1ccc(F)cc1F`, the outcome in assay [1] and in [3] was inactive.

For the compound `C=CCc1cc(S(=O)(=O)c2ccc(O)c(CC=C)c2)ccc1O`, the compound was classed as inactive in assay [2] and in [3].

`OCc1c[nH]c2ccccc12`: the result in assay [2] was inactive.

As for `CC(C)c1nnc2ccc(-c3ocnc3-c3cc(F)ccc3F)cn12`, the compound was called inactive in [2] and in assay [3].

With `CCOc1ccc2[nH]cc(C(=O)NCc3ccccc3)c(=O)c2n1`, in assay [2], the compound was classed as inactive.

As for `O=S(=O)(O)c1ccc(N=Nc2c(O)ccc3cc(S(=O)(=O)O)ccc23)cc1`, the call in [2] and in [3] was inactive.

Take `Cc1ncc([C@@H](CCCCCCc2ccc3c(n2)NCCC3)CC(=O)O)cn1`: the outcome in [1], in assay [2] and in assay [3] was inactive.

As to `CCCCCCCCN(C)C`, the compound was called inactive in assay [2] and in [3].

As for `CCCC(CCC)C(=O)O`, the AC50 in assay [1] was 334 µM (active); in assay [6], 82.6 µM (active); in assay [7] it was 77.4 µM (active). Moreover, the compound was classed as inactive in assay [3], in [4] and in assay [5].

Consider `NC(=O)N1c2ccccc2C=Cc2ccccc21`, for which, in assay [1], the result was inactive. The AC50 in assay [3] was 0.0251 µM (active).

On to `c1ccc2c(c1)-c1cccc3c1c-2cc1ccccc13`, for which the outcome in assay [2] and in assay [3] was inactive.

As to `O=C1CN(N=Cc2ccc([N+](=O)[O-])o2)C(=O)N1`, the AC50 in assay [1] is 7.42 µM (active). In assay [3], the outcome was inactive.

In the case of `CCCCN1C(=O)[C@@H]([C@H](O)C2CCCCC2)NC(=O)C12CCN(Cc1ccc(Oc3ccc(C(=O)O)cc3)cc1)CC2`, the outcome in [1] and in assay [3] was inactive.

Turning to `OCCNCCO`, the result in assay [1], in assay [3] and in [8] was inactive. In addition, the results for the AC50 in assay [6] and in [7] were 21.3 µM (active) and 24.8 µM (active), respectively.

As to `c1ccc2cc3ccccc3cc2c1`, the outcome in [2] and in assay [3] was inactive.

For the compound `C[C@@H](Oc1ccc(CNC(=O)c2cccnc2Oc2ccc3c(c2)OCO3)c(F)c1)C(=O)O`, the result in assay [2], in [3] and in assay [9] was inactive.

On to `CC[C@H](C)C(=O)O[C@H]1C[C@H](O)C=C2C=C[C@H](C)[C@H](CC[C@@H](O)C[C@@H](O)CC(=O)O)[C@H]21`, for which the outcome in assay [1], in [2] and in assay [3] was inactive.

Consider `Cn1cc[nH]c1=S`, for which the result in assay [1], in [10] and in [8] was inactive. The AC50 is 5.5 µM (active) in assay [6] and 6.43 µM (active) in assay [7].

On to `COS(C)(=O)=O`, for which the AC50 in assay [1] was 71.4 µM (active). Moreover, in assay [3], the compound was called inactive.

For the compound `Cn1c(=O)c2[nH]cnc2n(C)c1=O`, the outcome in [1] and in assay [3] was inactive.

With `CC(C)C(=O)Nc1ccc([N+](=O)[O-])c(C(F)(F)F)c1`, the AC50 in [1] was 77.1 µM (active). Further, the compound was classed as inactive in assay [3].

Consider `CCCCC(CC)C(=O)OCCOCCOCCOC(=O)C(CC)CCCC` (centres undefined), for which the outcome in assay [2] and in assay [3] was inactive.

In the case of `CCCCCCCCCC`, the outcome in assay [1], in [3], in assay [4], in assay [8] and in assay [6] was inactive.

As for `CCCOc1ccc(S(=O)(=O)N2CCN(CC)CC2)cc1-c1nc2c(CC)n(Cc3ccccn3)nc2c(=O)[nH]1`, the result in assay [2] and in [3] was inactive.

Turning to `CCCCCCCCCCCCCCO`, the result in assay [2] and in assay [3] was inactive.

On to `NC(=O)NN=Cc1ccc([N+](=O)[O-])o1`, for which the outcome in [1] and in [3] was inactive.

For `CCN(CC)C(=S)SSC(=S)N(CC)CC`, the AC50 is 0.32 µM (active) in [1]; 0.831 µM (active) in assay [3]; 8.19 µM (active) in [4]; 7.2 µM (active) in assay [5]; 0.405 µM (active) in assay [10]; 8.55 µM (active) in assay [8]. Further, the half-maximal activity concentration (AC50) was 18.4 µM (active) in [6] and 15.5 µM (active) in assay [7]. Besides, the result in [2] was inactive.

For `Nc1ccn([C@@H]2O[C@H](CO)[C@@H](O)[C@@H]2O)c(=O)n1`, the AC50 in [1] was 0.235 µM (active); in [2] it was 1.43 µM (active). For the same compound, the call in assay [3] was inactive.

As to `NNC(=O)c1ccncc1`, in assay [9], the AC50 is 20.7 µM (active).

Values taken from PubChem BioAssay (EPA / NIEHS).
